In the library only some 2.9% were active in any assay of this set; here they are far more common.
12-LOX inh = Primary qHTS assay for inhibitors of human arachidonate 12S-lipoxygenase (ALOX12): Round 2; Polyunsaturated fatty acid lipoxygenase ALOX12 (Homo sapiens), P18054; purified 12hLO, xylenol orange hydroperoxide absorbance; Potency, µM (highest dose often 108 µM), usual class: inhibitors; hit rate 1.1% among 580,000; AID 1671190, 2021
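Hydroperoxide product was detected by ferrous iron/xylenol orange as the 573 to 405 nm absorbance ratio. Arachidonic acid at 40 uM (final) was turned over for 30 min at room temperature by 150 nM human 12hLO, pH 7.0 Hepes buffer, after 15 min compound preincubation.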
Pol beta inh = qHTS Assay for Inhibitors of DNA Polymerase Beta; P06746; Pol beta primer extension/strand displacement, fluorescence kinetic; Potency, µM (doses to about 114 µM), usual class: inhibitors; hit rate 1.3% among 340,000; AID 485314, 2010
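Values derive from four-parameter Hill fits of normalized kinetic data: reads at 0 and 10 min following addition of 50 nM substrate to 10 nM Pol beta preincubated 15 min with compound.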
PI5P4Ka inh = qHTS for Inhibitors of phosphatidylinositol 5-phosphate 4-kinase (PI5P4K); Phosphatidylinositol 5-phosphate 4-kinase type-2 alpha (Homo sapiens), P48426; PI5P4Kalpha enzyme, ADP-Glo luminescence, 60 min; stronger effect = lower value; max response, %; hit rate 1.2% among 330,000; active = max response of -50% or lower; inconclusive = between -30% and -50%; inactive = -30% or higher; also: value at the top dose of about 77 µM
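Human PI5P4Kalpha with substrate in 0.038 M HEPES pH 7.4, 0.28 mM EGTA, 0.1% CHAPS, 5% DMSO; reaction started with 5 microM ATP (final), 60 min at room temperature. ADP formed read by ADP-Glo luminescence.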
POLI inh = qHTS for Inhibitors of Polymerase Iota. Pol iota fluorescent replication assay, 10 min. DNA polymerase iota (Homo sapiens), Q9UNA4. Potency, µM (highest dose often 115 µM), hits mostly inhibitors. hit rate 1% among 390,000
Target sequence (Q9UNA4 whole entry, looked up): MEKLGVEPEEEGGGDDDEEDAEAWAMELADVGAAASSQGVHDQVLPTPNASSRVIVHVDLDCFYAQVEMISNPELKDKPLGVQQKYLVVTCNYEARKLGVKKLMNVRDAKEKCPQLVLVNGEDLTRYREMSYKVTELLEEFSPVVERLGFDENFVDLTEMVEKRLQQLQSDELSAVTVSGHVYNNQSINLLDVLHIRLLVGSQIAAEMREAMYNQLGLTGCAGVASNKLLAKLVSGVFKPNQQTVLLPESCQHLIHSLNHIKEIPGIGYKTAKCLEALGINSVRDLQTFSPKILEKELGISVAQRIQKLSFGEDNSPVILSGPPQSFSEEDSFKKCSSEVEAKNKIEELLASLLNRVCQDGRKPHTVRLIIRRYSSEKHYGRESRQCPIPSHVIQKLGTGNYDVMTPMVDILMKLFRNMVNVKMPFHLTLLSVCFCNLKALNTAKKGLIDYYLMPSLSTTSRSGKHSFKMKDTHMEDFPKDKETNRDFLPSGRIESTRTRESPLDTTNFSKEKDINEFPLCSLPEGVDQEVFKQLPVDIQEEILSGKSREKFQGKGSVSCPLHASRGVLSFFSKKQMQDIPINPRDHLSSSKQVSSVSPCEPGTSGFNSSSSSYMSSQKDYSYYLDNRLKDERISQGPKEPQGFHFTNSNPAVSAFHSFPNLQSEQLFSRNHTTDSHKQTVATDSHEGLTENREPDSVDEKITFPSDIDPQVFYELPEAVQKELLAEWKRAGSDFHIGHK
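Pol iota at 10 nM preincubated 15 min with compounds at room temperature; reaction started with fluorescent substrate, 50 nM final. Fluorescence read kinetically at 0 and 10 min; buffer-only wells as negative control.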
Pol kappa inh = qHTS for Inhibitors of Polymerase Kappa | DNA polymerase kappa (Homo sapiens), Q9UBT6 | purified Pol kappa, fluorescent DNA synthesis assay, 10 min | Potency, µM (top dose mostly 107 µM), most hits filed as inhibitors | hit rate 0.53% among 400,000 | AID 588579, 2011
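10 nM Pol kappa was preincubated with compounds for 15 min at room temperature. Reaction started with 50 nM (final) substrate. Fluorescence read kinetically at 0 and 10 min.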
Pol eta inh = qHTS for Inhibitors of Polymerase Eta | recombinant Pol eta, fluorescent DNA replication assay | Potency, µM (series often up to 114 µM), hits mostly inhibitors | hit rate 1.2% among 390,000
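Pol eta (10 nM) was preincubated with compounds for 15 min at room temperature, after which fluorescent replication substrate (50 nM final) was added to start the reaction. Fluorescence was read kinetically at 0 and 10 min.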
Of the large screens only hits and unclear results are named; the others gave an inactive call. Unless noted, calls follow the shape of the dose curve; as a rule, active = well fitted inhibition curve with a large enough effect; inconclusive = small, poorly fitted or top-dose-only effect, or another doubt; inactive = no such curve, though single readings can be large or run the other way.

C#CCOCCOCCOCCNc1nc(N2CCOCC2)nc(N2CCN(C(=O)CCCCCCCCCCNC(=O)[C@@H](CCSC)n3cc(CCO)nn3)CC2)n1	POLI inh inconclusive (no result: Pol beta inh)
Cc1ccc(C(=O)Nc2ccc(Cl)c(C(F)(F)F)c2)c(C)c1	none (no result: Pol beta inh, PI5P4Ka inh, POLI inh, Pol kappa inh, Pol eta inh)
COc1ccc(N2CCN(C(=O)c3ccc4c(c3)NC(=O)C(CSCc3ccccc3F)N4)CC2)cc1 (centres undefined)	12-LOX inh 4.5µM, PI5P4Ka inh inconclusive, Pol eta inh inconclusive (no result: Pol beta inh, POLI inh, Pol kappa inh)
C#CCOCCOCCOCCNc1nc(N2CCN(C(=O)CCCCCCCCCCNC(=O)[C@@H](CCSC)n3cc(CCO)nn3)CC2)nc(N2CCN(C(=O)CCCCCCCCCCNC(=O)[C@H]([C@@H](C)CC)n3cc(CCCCN=C(N)N)nn3)CC2)n1	PI5P4Ka inh -72.8, POLI inh inconclusive, Pol eta inh 79.4µM (no result: 12-LOX inh, Pol beta inh)
Cn1c(CN2CCOC[C@H]2c2ncc(-c3ccc(Cl)s3)[nH]2)nc2ccccc21	none (no result: Pol beta inh, PI5P4Ka inh, POLI inh, Pol kappa inh, Pol eta inh)
Cc1ccc(Cn2c(=N)c(C(=O)NCc3ccco3)cc3c(=O)n4ccccc4nc32)cc1	12-LOX inh inconclusive, Pol beta inh 7.94µM, POLI inh 3.98µM, Pol kappa inh inconclusive, Pol eta inh 8.91µM
CCOc1ccc(-c2cc(C(=O)O)c3cc(C)ccc3n2)c(OCC)c1	none (no result: Pol beta inh, PI5P4Ka inh, POLI inh, Pol kappa inh, Pol eta inh)
COc1ccc(C(NC(=O)/C=C\c2ccco2)c2ccc(OC)c(OC)c2)cc1 (centres undefined)	12-LOX inh 31.6µM, Pol beta inh inconclusive, POLI inh inconclusive, Pol eta inh inconclusive (no result: PI5P4Ka inh)
COC(=O)C1=C(O)/C(=C\c2ccc(CNC(=O)C(=O)Nc3ccc(C)c(C)c3)o2)N=C1C	12-LOX inh inconclusive, Pol beta inh inconclusive, PI5P4Ka inh inconclusive, POLI inh inconclusive, Pol eta inh 22.4µM
Cc1noc(C)c1[S+](=O)([O-])N1CCc2nc(C(C)C)nc(-c3ccc(O)cc3)c2C1	none (no result: Pol beta inh, PI5P4Ka inh, POLI inh, Pol kappa inh, Pol eta inh)
CCCCNC(=O)Cc1csc2nc(C)c(-c3cc(C)n(-c4cccc(Cl)c4)n3)c(=O)n12	12-LOX inh 40µM (no result: Pol beta inh, PI5P4Ka inh, POLI inh, Pol kappa inh, Pol eta inh)
O=c1c(C(c2ccccc2)c2c(O)sc3ccccc3c2=O)c(O)sc2ccccc12	12-LOX inh inconclusive, Pol beta inh 31.6µM (no result: PI5P4Ka inh)
O=S(=O)(Nc1ccccc1)c1cccc2nsnc12	12-LOX inh inconclusive, PI5P4Ka inh inconclusive, POLI inh 56µM, Pol kappa inh inconclusive, Pol eta inh inconclusive
CC(=O)C1=C(C)N(Cc2ccc(F)cc2)C(=S)NC1c1ccc(Br)cc1 (centres undefined)	12-LOX inh 35.5µM (no result: Pol beta inh, PI5P4Ka inh, POLI inh, Pol kappa inh, Pol eta inh)
O=C(O)c1cc(-c2c[nH]c3ccccc23)nc2cc3ccccc3cc12	12-LOX inh 12.6µM (no result: PI5P4Ka inh, POLI inh, Pol kappa inh, Pol eta inh)
CN(C)c1ccccc1NC(=O)c1cncc(Br)c1	none (no result: Pol beta inh, PI5P4Ka inh, POLI inh, Pol kappa inh, Pol eta inh)
Cc1ccc(Nc2nn3c(=O)c4cc5c(cc4nc3s2)OCO5)cc1Cl	none (no result: PI5P4Ka inh)
CCOCCCn1c(=N)c(C(=O)NCc2ccco2)cc2c(=O)n3ccccc3nc21	12-LOX inh inconclusive (no result: PI5P4Ka inh)
CN1/C(=C\C(=O)CN2CCN(C/C=C/c3ccccc3)CC2)C(C)(C)c2ccccc21	none (no result: Pol beta inh, PI5P4Ka inh, POLI inh, Pol kappa inh, Pol eta inh)
COc1cccc(C(=O)NCC2CCN(c3ccc(S(=O)(=O)N4CCOCC4)cc3)CC2)c1	Pol beta inh 40µM
COc1ccc(C2=CC3=C(Br)C(=O)C(C)(OC(=O)c4ccco4)C(=O)C3=CO2)cc1 (centres undefined)	Pol beta inh 20µM, PI5P4Ka inh -74, POLI inh 18µM, Pol kappa inh 79µM, Pol eta inh inconclusive (no result: 12-LOX inh)
COc1cc(NC(=S)NCCC(c2ccccc2)c2ccccc2)cc(OC)c1	12-LOX inh inconclusive, POLI inh 89.1µM, Pol kappa inh inconclusive, Pol eta inh inconclusive
Cn1c(-c2cccc(Br)c2)cnc1NCc1ccccc1O	12-LOX inh 14.1µM
COc1cccc(C(=O)Nc2cccc(C(=O)N3CCOCC3)c2)c1	POLI inh 89µM
CC(=O)Nc1ccc(S(=O)(=O)Nc2cccc(-n3cnnn3)c2)cc1	none
CCOc1ccc(C(=O)N2CCC(Cc3nc(-c4ccc(OC)cc4)no3)CC2)cc1OCC	none (no result: Pol beta inh, PI5P4Ka inh, POLI inh, Pol kappa inh, Pol eta inh)
COc1cccc(CNc2ncc(-c3ccc(Br)cc3)n2C)c1	12-LOX inh 8.91µM, Pol beta inh inconclusive, POLI inh inconclusive (no result: PI5P4Ka inh)
CN(CCC(O)c1ccccc1)c1nccc(-c2cccnc2)n1 (centres undefined)	none (no result: Pol beta inh, PI5P4Ka inh, POLI inh, Pol kappa inh, Pol eta inh)
Nc1ccc(S(=O)(=O)Nc2nc3ccccc3o2)cc1	12-LOX inh inconclusive, Pol beta inh 79.4µM, PI5P4Ka inh inconclusive, POLI inh inconclusive, Pol kappa inh inconclusive, Pol eta inh 44.7µM
COC(=O)c1ccc(CC(=O)c2c(C)cc(O)cc2O)o1	12-LOX inh inconclusive, Pol beta inh inconclusive, POLI inh inconclusive, Pol kappa inh 25µM, Pol eta inh inconclusive
CC(C)C(=O)NN=C(c1ccccc1)c1ccccc1	none (no result: Pol beta inh, PI5P4Ka inh, POLI inh, Pol kappa inh, Pol eta inh)
N=c1c(S(=O)(=O)c2ccc(Cl)cc2)cc2c(=O)n3ccccc3nc2n1Cc1ccco1	12-LOX inh inconclusive, Pol beta inh 8.91µM, POLI inh inconclusive, Pol eta inh inconclusive
COc1ccc(-c2cc(=O)c3cc(C)ccc3[nH]2)cc1	POLI inh 79µM
COC(=O)c1sc2ncccc2c1OCc1c(Cl)cccc1Cl	12-LOX inh 40µM, Pol beta inh inconclusive, Pol eta inh inconclusive
CN(C)c1nc(=NCc2ccco2)ss1	none (no result: 12-LOX inh)
CC(C)c1cc(C(C)C)c(CC(=O)NS(=O)(=O)Oc2c(C(C)C)cccc2C(C)C)c(C(C)C)c1	12-LOX inh 24.3µM (no result: Pol beta inh, PI5P4Ka inh, POLI inh, Pol kappa inh, Pol eta inh)
N#Cc1cccc(NC(=O)N2Cc3[nH]cnc3C[C@H]2c2nc(-c3ccc(Cl)cc3)no2)c1	none (no result: Pol beta inh, PI5P4Ka inh, POLI inh, Pol kappa inh, Pol eta inh)
COc1ccc(C(=O)C[n+]2cccc(Br)c2)cc1	none
COP(=O)(OC)c1nc(-c2ccc(C(C)(C)C)cc2)oc1NCc1ccco1	none (no result: Pol beta inh, PI5P4Ka inh, POLI inh, Pol kappa inh, Pol eta inh)
COc1cc(/C=N/NC(=O)C2=NNC(=O)C2C)ccc1O (centres undefined)	none
CCc1ccccc1NC(=O)CNC(=O)NNC(=O)C(C)Nc1nc2ccccc2s1 (centres undefined)	none (no result: Pol beta inh, PI5P4Ka inh, POLI inh, Pol kappa inh, Pol eta inh)
Cc1ccc(C(C)C)c(OCCNCCc2ccccc2)c1	12-LOX inh 7.9µM
NC(=O)c1ccsc1NC(=O)COC(=O)c1ccc(Cl)c(N)c1	PI5P4Ka inh inconclusive, POLI inh inconclusive, Pol eta inh 22µM (no result: Pol beta inh)
Cc1cc(C)c2cc(C)c(SCC(=O)NCc3ccco3)nc2c1	POLI inh inconclusive
